In the library only some 4% were active in any assay of this set; here they are far more common.
D1 PAM = Potentiators of Human D1 Dopamine Receptor: qHTS; AID 504651, 2011; potentiation, % at 10 µM; D(1A) dopamine receptor (Homo sapiens), P21728; HEK293 TREx D1 cells, calcium flux, dopamine EC20 potentiation; 360,000 tested, 0.036% active; in the data active = potentiation above about 30%; note: 0% is about no effect
Target sequence (P21728 whole entry, looked up): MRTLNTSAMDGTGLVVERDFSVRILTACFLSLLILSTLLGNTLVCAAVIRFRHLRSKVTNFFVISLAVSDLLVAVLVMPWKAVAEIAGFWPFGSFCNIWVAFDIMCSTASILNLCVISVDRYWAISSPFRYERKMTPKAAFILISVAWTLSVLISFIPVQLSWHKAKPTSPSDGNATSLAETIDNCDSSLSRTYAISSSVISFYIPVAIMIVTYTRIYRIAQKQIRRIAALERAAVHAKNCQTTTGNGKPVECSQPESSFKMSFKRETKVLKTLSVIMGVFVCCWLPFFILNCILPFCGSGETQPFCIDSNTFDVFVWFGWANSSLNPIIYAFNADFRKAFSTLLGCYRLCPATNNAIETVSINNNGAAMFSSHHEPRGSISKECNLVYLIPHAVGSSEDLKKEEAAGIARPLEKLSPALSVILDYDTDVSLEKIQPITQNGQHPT
D1 antagonist = Antagonist of Human D 1 Dopamine Receptor: qHTS; 360,000 tested, 3.2% active; AID 504652, 2011; activity change, negative = inhibition, % at 10 µM; HEK293 TREx D1 cells, calcium flux, dopamine EC80; stronger effect = lower value; in the data active = activity change below about -30%; note: % is set by controls: 0 for no effect and ±100 for the full control effect
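Calcium flux readout: force-coupled, inducible Hek293 Trex D1 line, cells induced overnight at 30 C with tetracycline, dye-loaded 30–90 min at RT. Antagonism scored against EC80 dopamine challenge given 180 s after compound.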
Glioma ERSR ind = qHTS for Inducers of the Endoplasmic Reticulum Stress Response (ERSR) in Human Glioma: qHTS; U87-MG GRP78 promoter luciferase reporter, 16 h; Potency, µM, for the others: at the top dose activation, most hits filed as activators; 420,000 tested, 0.02% active; AID 602332, 2012; active = well fitted activation curve with a large enough effect; note: potency is the fitted concentration of half-maximal effect; series mostly up to about 76 µM; % of control where 0% means no effect; nearly all actives have a fitted effect of over 35% in size
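ERSR induction read as luciferase luminescence (Bright-Glo, 10 min at room temperature) in stably transfected human U87-MG glioma cells exposed to compounds for 16 h, using GRP78 as sensor.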
TRHR ag = qHTS for Small Molecule Agonists and Allosteric Enhancers of Human TRH Receptor: Primary Screen for Agonists; Thyrotropin-releasing hormone receptor (Homo sapiens), P34981; TRHR cells, calcium flux fluo-8, FDSS agonist mode; activation, % at 2 µM; 360,000 tested, 0.18% active; AID 493084, 2011; note: 0% is about no effect
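Steps: seed TRHR cells overnight; add fluo-8 no-wash Ca dye, RT 30 min–1.5 h; record 10 s baseline; pin-transfer compounds; monitor fluorescence 1 cycle/s for the agonist window. Calcium increases flag candidate agonists.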
TRHR enhancer = qHTS for Small Molecule Agonists and Allosteric Enhancers of Human TRH Receptor: Primary Screen for Enhancers. Thyrotropin-releasing hormone receptor (Homo sapiens), P34981. TRHR cells, fluo-8 calcium fluorescence, EC20 TRH enhancement. enhancement, % at 2 µM. 360,000 tested, 0.66% active. AID 493056, 2011; in the data active = enhancement above about 30%; note: 0% is about no effect
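Enhancer read-out: after compound pinning and an initial kinetic agonist-mode read, an EC20 of TRH (10 nM final) was injected and fluo-8 calcium signal (Ex 480/Em 530) followed at 1 s/cycle for 100 cycles in TRHR-expressing cells.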
D1 agonist = Allosteric Agonists of the Human D1 Dopamine Receptor: qHTS; D(1A) dopamine receptor (Homo sapiens), P21728; HEK293 T-REx D1 cells, calcium flux, agonist mode; activation, % at 2 µM; 360,000 tested, 1% active; AID 504660, 2011; note: 0% is about no effect
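Tetracycline-induced HEK293 TREx D1 cells, force-coupled to calcium signalling, were dye-loaded with a no-wash calcium kit. Compound was pin-added after a 10 s baseline. Fluorescence was read kinetically at 1 cycle/s for 180 s, with calcium rises flagged as agonism.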
* hit, by the source's call. Cut-off read from the data, not from the text of the source, unless noted: active = activation above about 30%; inactive = the rest.

How did CC1(C)CC(=NO)CC(C)(C)N1 do in these assays?
D1 PAM: 1; D1 antagonist: -32*; Glioma ERSR ind: -4%; TRHR ag: 0; TRHR enhancer: 3; D1 agonist: 3

How did O=c1cc(O)c2sc3nc(-c4ccccc4)cc(C(F)(F)F)c3c2[nH]1 do in these assays?
D1 PAM: -8; D1 antagonist: -2; Glioma ERSR ind: -3%; TRHR ag: 0; TRHR enhancer: 2; D1 agonist: 56*

Results for COc1cc(O)c(C(CCN2CCOCC2)c2ccc(N(C)C)cc2)c(OC)c1 (configuration not stated) ?
D1 PAM: -5; D1 antagonist: 17; Glioma ERSR ind: -4%; TRHR ag: 0; TRHR enhancer: 8; D1 agonist: 4

Results for COc1ccccc1N1CCN(C2CCCN(Cc3cccc(O)c3)C2)CC1 (configuration not stated) ?
D1 PAM: 1; D1 antagonist: -50*; Glioma ERSR ind: -5%; TRHR ag: 0; TRHR enhancer: 3; D1 agonist: -1

How did CC1CCCC(C)N1C(=O)COC(=O)CNC(=O)c1ccc(Cl)cc1Cl (configuration not stated) do in these assays?
D1 PAM: -5; D1 antagonist: -4; Glioma ERSR ind: -5%; TRHR ag: 0; TRHR enhancer: 34*; D1 agonist: 4

Results for O=C(CSc1nnc(-c2cccs2)n1-c1ccccc1)NCC1CCCO1 (configuration not stated) ?
D1 PAM: -3; D1 antagonist: 0; Glioma ERSR ind: -3%; TRHR ag: 0; TRHR enhancer: 8; D1 agonist: 0

How did Cc1cccc2sc(N(CCCN(C)C)C(=O)c3ccco3)nc12 do in these assays?
D1 PAM: -4; D1 antagonist: -6; Glioma ERSR ind: -2%; TRHR ag: 1; TRHR enhancer: -3; D1 agonist: 8

Results for O=C(Nc1ccc2c(c1)OCO2)N1CCN(c2ccccc2)CC1 ?
D1 PAM: -4; D1 antagonist: 0; Glioma ERSR ind: 1%; TRHR ag: 0; TRHR enhancer: 2; D1 agonist: 1

Results for COc1cc(/C=C2\CC(C(C)(C)C)C/C(=C\c3cc(OC)c(OC)c(OC)c3)C2=O)cc(OC)c1OC (configuration not stated) ?
D1 PAM: -3; D1 antagonist: 1; Glioma ERSR ind: -5%; TRHR ag: -1; TRHR enhancer: 29; D1 agonist: 32*

What do the screens show for `O=[N+]([O-])c1cc(C(F)(F)F)ccc1Oc1cccnc1[N+](=O)[O-]`?
D1 PAM: -9; D1 antagonist: -81*; Glioma ERSR ind: 1%; TRHR ag: 0; TRHR enhancer: -1; D1 agonist: 0

What do the screens show for `N#Cc1c(-c2ccccc2Cl)cc(C2CC2)nc1N`?
D1 PAM: 7; D1 antagonist: 21; Glioma ERSR ind: -2%; TRHR ag: 13; TRHR enhancer: 24; D1 agonist: 99*

What do the screens show for `c1ccc2c(c1)Sc1cnccc1N2CC1CO1` (configuration not stated)?
Glioma ERSR ind: -2%

Results for CCCCCCC(=O)O[C@@H]1CC[C@H]2[C@@H]3CCc4cc(O)ccc4[C@H]3CC[C@]12C ?
Glioma ERSR ind: 7%

How did Cc1cccc(CN2CCC(C(=O)Nc3cccc(-c4cccc(F)c4)c3)CC2)n1 do in these assays?
D1 PAM: -4; D1 antagonist: -14; Glioma ERSR ind: 0%; TRHR ag: 0; TRHR enhancer: 0; D1 agonist: 11

What do the screens show for `CC(=O)c1ccc(OCC(O)CN2CCOCC2)cc1` (configuration not stated)?
D1 PAM: -3; D1 antagonist: -35*; Glioma ERSR ind: -4%; TRHR ag: -1; TRHR enhancer: 3; D1 agonist: 1

What do the screens show for `COc1ccc(C2(CNC(=O)C(=O)Nc3ccccc3C)CCCC2)cc1OC`?
D1 PAM: 3; D1 antagonist: -2; Glioma ERSR ind: -4%; TRHR ag: 0; TRHR enhancer: 0; D1 agonist: 1

How did CCN(CC)c1ccc2nc3c4ccccc4c(=O)cc-3oc2c1 do in these assays?
D1 PAM: -4; D1 antagonist: -25; Glioma ERSR ind: 5%; TRHR ag: 16; TRHR enhancer: -3; D1 agonist: 42*

How did CCOC(=O)CSc1nnc(CNc2ccc(Cl)cc2)n1-c1ccccc1 do in these assays?
D1 PAM: 0; D1 antagonist: -52*; Glioma ERSR ind: -1%; TRHR ag: 0; TRHR enhancer: 18; D1 agonist: 7

Results for CS(=O)(=O)N1CCc2cc(C(=O)NC3CC3)ccc21 ?
D1 PAM: -3; D1 antagonist: -37*; Glioma ERSR ind: -5%; TRHR ag: 0; TRHR enhancer: -7; D1 agonist: 4

Results for COc1cccc(NC(=O)CN(C)C(=O)c2ccc(OCc3ccccc3)c(OC)c2)c1 ?
D1 PAM: -4; D1 antagonist: -15; Glioma ERSR ind: 2%; TRHR ag: 0; TRHR enhancer: -2; D1 agonist: 1

What do the screens show for `CCN(CC)c1ccc(NS(=O)(=O)c2ccc(-c3coc(C)n3)cc2)c(C)c1`?
D1 PAM: -6; D1 antagonist: -34*; Glioma ERSR ind: -4%; TRHR ag: -1; TRHR enhancer: -5; D1 agonist: 0

Results for CN1CC[C@H](c2c(O)cc(O)c3c(=O)cc(-c4ccccc4Cl)oc23)[C@@H](O)C1 ?
Glioma ERSR ind: -4%

What do the screens show for `CCOc1ccccc1/C=C/C(=O)c1ccc(Cl)cc1`?
D1 PAM: -6; D1 antagonist: -32*; Glioma ERSR ind: -5%; TRHR ag: 0; TRHR enhancer: 0; D1 agonist: 8

How did COC(=O)c1cc(NC(=O)COC(=O)C2COc3ccccc3O2)cc(C(=O)OC)c1 (configuration not stated) do in these assays?
Glioma ERSR ind: -1%

Results for COc1cccc(CNn2c(-c3cccc(C)c3)nc3ccccc3c2=O)c1 ?
D1 PAM: -4; D1 antagonist: 8; Glioma ERSR ind: -1%; TRHR ag: 1; TRHR enhancer: 37*; D1 agonist: 5

How did C/C=C/C(=O)Nc1cccc(C2=NOC3(C2)C[C@@H](C(N)=O)N(C(=O)/C(C)=C/C)C3)c1 (some centres not stated) do in these assays?
D1 PAM: 2; D1 antagonist: -31*; Glioma ERSR ind: -3%; TRHR ag: 0; TRHR enhancer: -1; D1 agonist: 2

Compound activity deposited in PubChem BioAssay by National Center for Advancing Translational Sciences (NCATS).
